# Test results from the supplement of paper PMC8728848.
# The sample as a whole holds a higher share of the strongest signals than the screen did.
# How the values were obtained:
# Assay in all cases: glycan array binding signal (z-score within array); higher = stronger binding
# Settings in all cases: glycan notation: IUPAC condensed, linker removed
# [1] = molecular target: Fuc(a1-2)Gal(b1-4)GlcNAc(b1-2)Man
# Method in brief: (§1)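 Glycan array data were curated from 3228 arrays in the Consortium for Functional Glycomics database and kept only where the protein sequence was available. Glycan names were converted to IUPAC-condensed notation, and columns mapping to the same glycan were averaged. The binding signal is a within-array Z-score, averaged across arrays of the same protein sequence at different concentrations or buffers and across linkers. Negative Z-scores can be read as non-binding.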
# [2] = molecular target: Fuc(a1-2)[Gal(a1-3)]Gal(b1-3)GalNAc(b1-3)Gal(a1-4)Gal(b1-4)Glc
# Method in brief: as §1
# [3] = molecular target: Fuc(a1-2)[GalNAc(a1-3)]Gal(b1-4)GlcNAc(b1-2)Man(a1-3)[Fuc(a1-2)[GalNAc(a1-3)]Gal(b1-4)GlcNAc(b1-2)Man(a1-6)]Man(b1-4)GlcNAc(b1-4)[Fuc(a1-6)]GlcNAc
# Method in brief: as §1
# [4] = molecular target: Fuc(a1-3)[Gal3S(b1-4)]Glc
# Method in brief: as §1
# [5] = molecular target: Fuc(a1-3)[GalNAc(b1-4)]GlcNAc6S
# Method in brief: as §1
# Fuc(b1-3)GlcNAc = molecular target: Fuc(b1-3)GlcNAc
# Method in brief: as §1
# [6] = molecular target: Gal(a1-3)Gal(b1-4)GlcNAc(b1-2)Man(a1-3)[Gal(a1-3)Gal(b1-4)GlcNAc(b1-2)Man(a1-6)]Man(b1-4)GlcNAc(b1-4)GlcNAc
# Method in brief: as §1
# [7] = molecular target: Gal(a1-3)Gal(b1-4)[Fuc(a1-3)]GlcNAc(b1-2)Man(a1-3)[Gal(a1-3)Gal(b1-4)[Fuc(a1-3)]GlcNAc(b1-2)Man(a1-6)]Man(b1-4)GlcNAc(b1-4)GlcNAc
# Method in brief: as §1
# [8] = molecular target: Gal(a1-4)Gal(b1-3)GlcNAc(b1-2)Man(a1-3)[Gal(a1-4)Gal(b1-3)GlcNAc(b1-2)Man(a1-6)]Man(b1-4)GlcNAc(b1-4)GlcNAc
# Method in brief: as §1
# [9] = molecular target: Gal(a1-4)Gal(b1-4)GlcNAc(b1-2)Man(a1-3)[Gal(a1-4)Gal(b1-4)GlcNAc(b1-2)Man(a1-6)]Man(b1-4)GlcNAc(b1-4)GlcNAc
# Method in brief: as §1
# Gal(b1-3)GalNAc = molecular target: Gal(b1-3)GalNAc
# Method in brief: as §1
# [10] = molecular target: Gal(b1-3)GalNAc(b1-4)Gal(b1-4)Glc
# Method in brief: as §1
# [11] = molecular target: Gal(b1-3)GlcNAc(a1-3)Gal(b1-4)GlcNAc
# Method in brief: as §1
# Gal(b1-3)GlcNAc(b1-2)Man = molecular target: Gal(b1-3)GlcNAc(b1-2)Man
# Method in brief: as §1
# [12] = molecular target: Gal(b1-3)GlcNAc(b1-2)Man(a1-3)[Gal(b1-3)GlcNAc(b1-2)Man(a1-6)]Man(b1-4)GlcNAc(b1-4)GlcNAc
# Method in brief: as §1
# [13] = molecular target: Gal(b1-3)GlcNAc(b1-3)Gal(b1-3)GlcNAc
# Method in brief: as §1
# [14] = molecular target: Gal(b1-4)GalNAc(a1-3)[Fuc(a1-2)]Gal(b1-4)GlcNAc
# Method in brief: as §1
# [15] = molecular target: Gal(b1-4)GlcNAc(b1-2)Man(a1-3)[Gal(b1-4)GlcNAc(b1-2)Man(a1-6)]Man(b1-4)GlcNAc(b1-4)GlcNAc
# Method in brief: as §1
# [16] = molecular target: Gal(b1-4)GlcNAc(b1-2)Man(a1-3)[GlcNAc(b1-2)Man(a1-6)]Man(b1-4)GlcNAc(b1-4)GlcNAc
# Method in brief: as §1
# [17] = molecular target: Gal(b1-4)GlcNAc(b1-2)Man(a1-3)[Man(a1-6)]Man(b1-4)GlcNAc(b1-4)GlcNAc
# Method in brief: as §1
# [18] = molecular target: Gal(b1-4)GlcNAc(b1-2)Man(a1-6)[GlcNAc(b1-2)Man(a1-3)]Man(b1-4)GlcNAc(b1-4)GlcNAc
# Method in brief: as §1
# [19] = molecular target: Gal(b1-4)GlcNAc(b1-3)Gal(b1-4)GlcNAc(b1-2)[Gal(b1-4)GlcNAc(b1-3)Gal(b1-4)GlcNAc(b1-6)]Man(a1-6)[Gal(b1-4)GlcNAc(b1-3)Gal(b1-4)GlcNAc(b1-2)Man(a1-3)]Man(b1-4)GlcNAc(b1-4)[Fuc(a1-6)]GlcNAc
# Method in brief: as §1
# [20] = molecular target: Gal(b1-4)GlcNAc(b1-3)Gal(b1-4)GlcNAc(b1-3)[Gal(b1-4)GlcNAc(b1-3)Gal(b1-4)GlcNAc(b1-6)]GalNAc
# Method in brief: as §1
# Gal4S(b1-4)GlcNAc = molecular target: Gal4S(b1-4)GlcNAc
# Method in brief: as §1
# Gal6S(b1-4)Glc6S = molecular target: Gal6S(b1-4)Glc6S
# Method in brief: as §1
# GalNAc(a1-3)Gal = molecular target: GalNAc(a1-3)Gal
# Method in brief: as §1
# [21] = molecular target: GalNAc(a1-3)GalNAc(b1-3)Gal(a1-4)Gal(b1-4)Glc
# Method in brief: as §1
# [22] = molecular target: GalNAc(b1-4)GlcNAc(b1-2)Man(a1-3)[GalNAc(b1-4)GlcNAc(b1-2)Man(a1-6)]Man(b1-4)GlcNAc(b1-4)GlcNAc
# Method in brief: as §1
# GalNAc3S(b1-4)GlcNAc = molecular target: GalNAc3S(b1-4)GlcNAc
# Method in brief: as §1
# GalNAc6S(b1-4)GlcNAc = molecular target: GalNAc6S(b1-4)GlcNAc
# Method in brief: as §1
# [23] = molecular target: Glc(a1-6)Glc(a1-6)Glc(a1-6)Glc
# Method in brief: as §1
binder,measurement,setting,value
GNL (Galanthus nivalis) (protein) MGHHHHHHHHYGTLENGHWLMVGMSIFSKDRTVELRMQDDGKLAIYYNDHCAWQSTAQQVNNAKGAVMQGDGNFCIYDKNGKATWHTNTAAPSGDSHTFVSVQDDGNLVLYKNNGATPIWSSKSNK,glycan array binding signal (z-score),[1],-0.231
same,glycan array binding signal (z-score),[2],-0.172
same,glycan array binding signal (z-score),[3],-0.207
same,glycan array binding signal (z-score),[4],-0.237
same,glycan array binding signal (z-score),[5],-0.181
same,glycan array binding signal (z-score),Fuc(b1-3)GlcNAc,-0.156
same,glycan array binding signal (z-score),[6],3.44
same,glycan array binding signal (z-score),[7],-0.054
same,glycan array binding signal (z-score),[8],4.92
same,glycan array binding signal (z-score),[9],5.71
same,glycan array binding signal (z-score),Gal(b1-3)GalNAc,-0.233
same,glycan array binding signal (z-score),[10],-0.061
same,glycan array binding signal (z-score),[11],-0.174
same,glycan array binding signal (z-score),Gal(b1-3)GlcNAc(b1-2)Man,-0.16
same,glycan array binding signal (z-score),[12],4.54
same,glycan array binding signal (z-score),[13],-0.228
same,glycan array binding signal (z-score),[14],-0.257
same,glycan array binding signal (z-score),[15],4.76
same,glycan array binding signal (z-score),[16],3.92
same,glycan array binding signal (z-score),[17],10.9
same,glycan array binding signal (z-score),[18],7.59
same,glycan array binding signal (z-score),[19],-0.241
same,glycan array binding signal (z-score),[20],-0.222
same,glycan array binding signal (z-score),Gal4S(b1-4)GlcNAc,-0.212
same,glycan array binding signal (z-score),Gal6S(b1-4)Glc6S,-0.207
same,glycan array binding signal (z-score),GalNAc(a1-3)Gal,-0.25
same,glycan array binding signal (z-score),[21],-0.305
same,glycan array binding signal (z-score),[22],-0.248
same,glycan array binding signal (z-score),GalNAc3S(b1-4)GlcNAc,-0.219
same,glycan array binding signal (z-score),GalNAc6S(b1-4)GlcNAc,-0.21
same,glycan array binding signal (z-score),[23],-0.121
